Rows were chosen to be rich in hits. Some 27% of all compounds tested hit in one or more screens of this group.
Cav3 T inh – blocks human Cav3.2 T-type calcium channel; Cav3.2-expressing cells, Fluo-4 calcium fluorescence FDSS; active compounds read low; B-score at 10 µM; actives 4% (n = 100,000); AID 449739;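 active = single-dose well whose peak fluorescence ratio is a statistical outlier from its plate by either plate-standardised score or position-corrected B-score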
CYP2C9 act – activators of human CYP2C9; P11712; recombinant CYP2C9, luciferin-H conversion, luminescence; active compounds read high; factor 1 = untreated enzyme, 0 = blocked; activation factor at 5 µM; actives 1.4% (n = 96,000);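 active = activation factor of 2 or more for CYP2C9 at a 5 µM dose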;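 note: 0 = sulfaphenazole-blocked wells and 1 = vehicle-only wells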
CYP2C9 inh – inhibitors of human CYP2C9. P11712. CYP2C9 Supersomes, luciferin-H conversion, luminescence. inhibition, % at 5 µM. actives 20% (n = 96,000). AID 777;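 active = blocking of liver enzyme CYP2C9 beyond about 50% at 5 µM, limit read from the data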
CYP2C19 activ – cytochrome P450 2C19 (human) activation. recombinant CYP2C19, luciferin-H EGE luminescence; active compounds read high; 0 = fully inhibited enzyme, 1 = untreated enzyme. activation factor at 5 µM. 96,000 tested, under 10 active. AID 1025;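 active = activation factor of at least 2 at 5 µM in the primary screen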;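 note: 0 = wells with 2.5 mM tranylcypromine and 1 = vehicle-only wells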
CYP2C19 inh – blocks human cytochrome P450 2C19; P33261; CYP2C19 Supersomes, luciferin-H EGE luminescence, 30 min; inhibition, % at 5 µM; actives 21% (n = 96,000); AID 778;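 active = CYP2C19 inhibition above a set limit at 5 µM in the primary screen, cut at about 50% in these data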;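 note: plate controls were negative control wells for no effect and 2.5 mM tranylcypromine positive control for full effect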
* = called active by the depositor; nt = not tested or not shown.

SMILES | Cav3 T inh | CYP2C9 act | CYP2C9 inh | CYP2C19 activ | CYP2C19 inh
Cc1ccccc1CSc1nnc(-c2ccco2)n1Cc1ccco1 | -2.7 | 0.9 | 10 | 0.3 | 66*
Cc1ccc(OCCSc2ncnc3nc[nH]c23)cc1 | -0.073 | 0.5 | 54* | 0.3 | 73*
CC1(C)CC(NC(=O)C23CCC(C)(C(=O)C2)C3(C)C)CC(C)(C)N1 (stereo unspecified) | -0.9 | 0.4 | 60* | 1 | -1
O=C(CN(Cc1ccc(F)cc1)S(=O)(=O)c1ccccc1)N1CCCCC1 | 0.14 | 0.5 | 45 | 0.3 | 65*
CC(C)C(OC(=O)c1ccco1)C(=O)NCc1ccccc1 (stereo unspecified) | 0.11 | 0.8 | 23 | 0.7 | 33
CCOC(=O)N1CCN(c2c(F)cc3[nH]c(=S)[nH]c3c2Br)CC1 | -0.12 | 0.3 | 70* | 0.6 | 42
O=S(=O)(c1ccccc1)c1nc(-c2ccco2)oc1NCCN1CCOCC1 | -2.3 | 1.4 | -39 | 0.9 | 6
CCc1nc(N2CCN(C(=O)c3ccco3)CC2)c2c3c(sc2n1)CCCC3 | -2.3 | 0.5 | 49 | 0.8 | 24
CC(C)CC(=O)N1CCN(S(=O)(=O)c2ccc(F)cc2)CC1 | -0.29 | 0.8 | 19 | 0.7 | 25
CC1=C(C(=O)N2CCCCC2)C(c2cccs2)C2=C(CCCC2=O)N1 (stereo unspecified) | 0.46 | 1 | 4 | 1 | 5
O=C(c1ccc(N2CCCC2=O)cc1)N1CCN(c2ccccc2)CC1 | 0.097 | 0.6 | 40 | 0.8 | 20
COC(=O)[C@@H]1C[C@]2(OC(=O)c3ccccc3)C=CC(=O)C[C@@H]2N1C(=O)OCc1ccccc1 | -0.17 | nt | nt | nt | nt
Cn1c(CNC(=O)c2ccco2)nnc1SCC(=O)Nc1cccc(Br)c1 | 0.21 | 0.9 | 10 | 0.9 | 6
CCn1c2ccccc2c2nnc(SCC(=O)NCc3cccs3)nc21 | 0.98 | 0.6 | 36 | 0 | 96*
CCN1CCN(Cc2nc3c(c(=O)n(C)c(=O)n3C)n2CCc2ccccc2)CC1 | -0.031 | nt | nt | nt | nt
Cc1cccc(NC(=O)NNC(=O)c2cc(-c3ccccc3Cl)nc3ccccc23)c1 | 1.5 | 0.4 | 62* | 0.6 | 38
CC(C)c1ccc(-c2nc(N3CCOCC3)[nH]c(=O)c2C#N)cc1 | -0.1 | 0.9 | 11 | 0.9 | 8
O=C(Cc1cccs1)OCC(=O)c1ccco1 | -0.072 | 0.9 | 8 | 0.7 | 26
CSc1nc(C)cc(NC(N)=O)n1 | -0.41 | 1.1 | -11 | 0.9 | 7
COC(=O)CC1=C(C(=O)OC)C(c2cccs2)C(C#N)=C(N)O1 (stereo unspecified) | 0.55 | 0.9 | 13 | 0.6 | 41
Cc1ccc(Oc2ccc(-c3nc(N)nc(N)n3)cc2)cc1 | 0.48 | 0.9 | 7 | 0.9 | 6
CCCCNC(=O)c1onc(CSc2cccc(OC)c2)c1C(=O)NCCCC | -1.5 | nt | nt | nt | nt
COc1c(Cl)cc(C(=O)Nc2ccccc2C(=O)O)cc1Cl | -1.7 | 0.3 | 73* | 1 | 5
COc1ccc(N(C)S(=O)(=O)c2cccc(C(=O)Nc3ccc(-n4cnnn4)cc3)c2)cc1 | -0.41 | 0.2 | 85* | 0.3 | 70*
Cc1oc(C)c2c(=O)ccc3c(c12)OC(N)=C(C#N)C3c1ccccc1Cl (stereo unspecified) | -2.2 | 0.5 | 53* | 0.8 | 22
SMILES | Cav3 T inh | CYP2C9 act | CYP2C9 inh | CYP2C19 activ | CYP2C19 inh
CCOc1ccccc1NC(=O)C(=O)/C=C(\O)c1cc(OC)ccc1OC | -9.6* | 1.2 | -24 | 0.8 | 24
Cc1ccc2c(c1)c(C)c(C)n2CC(O)Cn1nc(C)cc1C (stereo unspecified) | -2.5 | 0.2 | 77* | 0 | 97*
COc1ccc(N(CC(=O)Nc2cccc(C)c2C)S(=O)(=O)c2c(C)n[nH]c2C)cc1 | -0.35 | 0.5 | 51* | 0.5 | 54*
CCNC(=O)Cc1ccc(NS(=O)(=O)c2ccc(F)cc2)cc1 | 0.022 | 0.5 | 53* | 0.7 | 27
O=C(c1ccccc1F)N1CCN(Cc2ccccc2F)CC1 | 0.61 | 0.4 | 59* | 0 | 96*
O=C(Nc1ccc2nc(-c3ccc(Br)o3)[nH]c2c1)c1cccs1 | nt | 0.3 | 67* | 0.5 | 45
Cn1c(C(=O)N2CCN(C(=O)c3ccco3)CC2)cc2c(=O)n(C)c3ccccc3c21 | 1.2 | 0.8 | 18 | 0.5 | 53*
Cc1cc(C(=O)NCc2ccccc2Br)no1 | 0.14 | 1.1 | -12 | 0.3 | 70*
CCc1ccc(C2CC(c3cccc(OC)c3)n3nc(N)nc3N2)cc1 (stereo unspecified) | 0.046 | 1 | 5 | 0.9 | 12
CC1=C(C)CS(=O)N(S(=O)(=O)c2ccc(Cl)cc2)C1 (stereo unspecified) | -7.4* | 0.7 | 35 | 0.8 | 21
CC(C)C[C@@H](CSc1ccc(Br)cc1)N1CCN(CC(C)C)CCC1=O | -1.3 | nt | nt | nt | nt
Cc1cc(C(=O)OCC(=O)N2CCCC2)c2ccccc2n1 | -0.088 | 0.8 | 23 | 0.7 | 28
CNC(=O)C1CCC(=O)N1Cc1ccccc1Cl (stereo unspecified) | 1.3 | 1.1 | -6 | 1 | -1
Cc1ccc(C(=O)Nc2c3c(nn2C(C)(C)C)CS(=O)(=O)C3)cc1C | -0.55 | 1.1 | -12 | 0 | 99*
COC(=O)c1ccc2nc(C(F)(F)F)[nH]c2c1 | 0.49 | 0.6 | 45 | 0.7 | 34
COc1ccc(CC(=O)n2nc(-c3ccccc3)nc2NCc2ccco2)cc1 | nt | 0.4 | 56* | 0.8 | 24
COC(=O)C1=C(C)N(CCCC(=O)O)C(=O)NC1c1cccc(Cl)c1Cl (stereo unspecified) | 1.5 | nt | nt | nt | nt
Cc1cc(-n2nc(C)cc2C)n2nc(C)c(-c3ccc(Cl)cc3)c2n1 | 0.91 | 0.8 | 25 | 1.2 | -17
Cc1c(C(=O)NCC2CCCO2)sc2nc(-c3ccc(F)cc3)cn12 (stereo unspecified) | 0.51 | 0.4 | 55* | 1 | -2
Cc1ccc(SCc2cc(=O)n3[nH]c(C)nc3n2)cc1 | -0.4 | 0.4 | 56* | 1.2 | -21
COc1ccc(NS(=O)(=O)c2ccc(Oc3ncccn3)cc2)cc1 | 0.12 | 0.3 | 69* | 0.2 | 81*
COc1ccc(Nc2ncnc3c2oc2ccccc23)cc1 | -1.2 | 0.7 | 34 | 0.5 | 55*
CS(=O)(=O)Nc1ccc(Br)cc1C(=O)c1ccccc1 | -0.047 | 0.1 | 88* | 0.1 | 92*
CCOC(=O)Cc1[nH]nc2c1C(c1ccoc1)C(C#N)=C(N)O2 (stereo unspecified) | -0.055 | 0.6 | 38 | 0.2 | 77*
CC(=O)c1cccc(S(=O)(=O)N2CCN(c3nc4cc(C)cc(C)c4cc3C#N)CC2)c1 | -1.8 | 0.3 | 67* | 0.4 | 58*
O=C(CSCc1nc2ccccc2[nH]1)N1CCN(c2cccc(Cl)c2)CC1 | -3.5* | 0.6 | 36 | 0.8 | 18
COc1ccc(CCNC(=O)C2CCN(S(=O)(=O)c3ccc(OC)c(OC)c3)CC2)cc1 | -0.14 | 1.3 | -30 | 1 | 2
